NPYLR7 agonist: activates Aedes aegypti NPYLR7 receptor; HEK293T NPYLR7/Galpha15, GCaMP6s calcium fluorescence; activation, % at 10 µM; 0.15% of 270,000 active; AID 1259423; in the data active = activation above about 40%
hcGAS lum: human cGAS inhibition; Q8N884; recombinant h-cGAS, ATP depletion, Kinase-Glo luminescence; inhibition, % at 12.5 µM; 0.081% of 290,000 active; AID 1259398
mcGAS inh: inhibitors of mouse cGAS | recombinant cGAS, Kinase-Glo ATP depletion luminescence | 0.15% of 160,000 active | inhibition, % at 12.5 µM | Q8C6L5
Of the large screens only hits and unclear results are named; the others gave an inactive call. A selection: hits, their analogues and other compounds. The true share with any hit is near 0.3%. Cut-off read from the data, not from the text of the source, unless noted: active = inhibition above about 40%; inactive = the rest.

CNC[C@@H](O)c1ccc(O)c(O)c1	NPYLR7 agonist 55 (no result: mcGAS inh)
O=C(/C=C/c1cccc([N+](=O)[O-])c1)n1cnc2ccccc21	mcGAS inh 42
COc1ccc(C=C(C#N)C(=O)c2ccc(OC)cc2)cc1	none
O=C(NCCCO)c1c(O)c2ccccc2[nH]c1=O	none (no result: mcGAS inh)
Cc1ccc(S(=O)(=O)Nc2ccc(Nc3ccc(-n4cccn4)nn3)cc2)cc1C	none
O=C(NCc1ccco1)C1COC2(CCCCC2)N1C(=O)c1cccc(Cl)c1 (stereo unspecified)	none
Cc1ccc(N=Cc2nc(-c3ccccc3Br)oc2O)cc1	none (no result: mcGAS inh)
CN(C)c1ccc(/C=C2/SC(=S)N(CC(=O)O)C2=O)cc1Br	NPYLR7 agonist 124 (no result: mcGAS inh)
C=CCNC(=O)C(C)Sc1nc2cc3ccccc3cc2c(=O)n1C (stereo unspecified)	none (no result: mcGAS inh)
COc1ccc2nc3cc(Cl)ccc3c(Nc3cc(CN4CCCC4)c(O)c(CN4CCCC4)c3)c2n1	hcGAS lum 45 (no result: mcGAS inh)
CC(=O)NCCC(=O)NC(C)c1ccc(Oc2ccccc2)cc1 (stereo unspecified)	none (no result: mcGAS inh)
O=C1NC(=NC2CCCC2)SC1=Cc1cc([N+](=O)[O-])ccc1N1CCCC1	none (no result: mcGAS inh)
COCc1cc(C)nc(OCC(=O)N/N=C\c2cc(I)c(O)c(I)c2)c1C#N	mcGAS inh 58
Cc1ccccc1-n1nc(C)c(-c2ccccc2)c1NC(=O)CN(CC(C)C)S(=O)(=O)c1ccc([N+](=O)[O-])cc1	none
N#CC(C#N)=C1C=C2C=C(N3CCc4ccccc4C3)CCC2CC1 (stereo unspecified)	NPYLR7 agonist 87 (no result: mcGAS inh)
CC1OC(=O)C23C4(C)CC5OC56C(=CC(=O)OC6(C)C)C45CC(C)(C4(O)OC5(C)OC142)C31CO1 (stereo unspecified)	none
N#CC(C#N)=C1C=C2C=C(N3CCCCCC3)CCC2CC1 (stereo unspecified)	NPYLR7 agonist 673
CCOC(=O)N1CCN(/C=C(\C#N)c2nc3ccccc3s2)CC1	none
CCOC(=O)C1C(=O)CC(O)(c2ccccc2)CC1C=C(Cl)Cl (stereo unspecified)	none (no result: mcGAS inh)
Cc1ccc(S(=O)(=O)Nc2ccc(-c3ccc(=O)n(C)n3)cc2)s1	none
Nc1ccc(Oc2cc(N)cc(Oc3ccccc3)c2)cc1	NPYLR7 agonist 74.2
CNc1ccc2ncc(-c3ccc(CN(C)C)cc3)n2n1	none (no result: mcGAS inh)
CCN1CC(=Cc2cc(C)n(C3CC3)c2C)C(=O)C(=Cc2cc(C)n(C3CC3)c2C)C1	NPYLR7 agonist 48 (no result: mcGAS inh)
CCOc1ccc2nc(N3CCCN(Cc4nc5ccccc5s4)CC3)nc(C)c2c1	none
CSc1nnc2c(n1)OC(c1ccc(Br)cc1)Nc1ccccc1-2 (stereo unspecified)	none
Cc1ccc(-n2c(SCc3ccc(C(=O)NCc4ccc5c(c4)OCO5)cc3)nnc2-c2cccnc2)cc1	none
COc1cc([N+](=O)[O-])cc(/C=C2/SC(=S)N(CC(=O)O)C2=O)c1O	none
COc1cccc(-c2cc(C(=O)Nc3ccc(F)cc3)nc3cc(-c4ccccc4)nn23)c1	none
O=C(CCn1cnc2ccccc21)N1CCCC(O)(CO)CC1 (stereo unspecified)	none
O=C(C1Cc2ccccc2CN1CC(O)COc1ccccc1)N1CCCC1 (stereo unspecified)	none (no result: mcGAS inh)

Screening data deposited in PubChem by Fisher Drug Discovery Resource Center.
